# According to paper PMC5540273 (PLoS ONE, 2017):
# What was measured:
# Conditions in all cases: concentration: 1 μM, replicates: in singlicate; n = 1
# SRMS = system: SRMS
# SRPK1 = system: SRPK1
# SRPK2 = system: SRPK2
# SRPK3 = system: SRPK3
# STK16 = system: STK16
# STK33 = system: STK33
# STK35 = system: STK35
# STK36 = system: STK36
# STK39 = system: STK39
# SYK = system: SYK
# 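Also: KINOMEscan kinase panel screen.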
Compound,%Inh (SRMS) [%],%Inh (SRPK1) [%],%Inh (SRPK2) [%],%Inh (SRPK3) [%],%Inh (STK16) [%],%Inh (STK33) [%],%Inh (STK35) [%],%Inh (STK36) [%],%Inh (STK39) [%],%Inh (SYK) [%]
N#Cc1ccc(Oc2ccc(Nc3ncnc4cc[nH]c34)cc2Cl)cc1,0,0,0,0,36,27,27,10,15,13
CNc1nccc(-c2c(-c3ccc(F)cc3)ncn2C2CCN(C)CC2)n1 [SB-222903],15,0,0,0,0,13,0,3,0,27
Fc1ccc(Nc2nccc(-c3c(-c4ccc(Cl)cc4)nn4ncccc34)n2)cc1F [GW829058],22,0,0,6,23,1,0,8,22,7
Cl.O=S(=O)(c1cccc(F)c1)c1ccc(Nc2ncnc3cc(Br)sc23)cc1Cl [GSK306886],0,100,0,0,25,0,0,0,1,5
Cc1cc(N2CCC(NS(=O)(=O)c3ccc(F)cc3)CC2)nc(Nc2cccc(C#N)c2)n1.O=C(O)C(F)(F)F [GSK1653537],0,15,0,18,0,0,0,0,1,19
CC(C)(C)c1ccc(-n2cnc3c(N)ncnc32)cc1 [SKF-97263],14,29,0,31,0,0,11,11,0,0
CSc1ccc(NC2=C(c3ccccc3Cl)C(=O)NC2=O)cc1 [SB-342411],0,7,0,5,14,0,5,48,19,23
Cn1ccc2ncnc(Nc3ccc(Oc4cccc(Cl)c4)c(Cl)c3)c21,0,20,0,0,0,26,0,6,0,4
CCc1nc(-c2cccc(C)c2)c(-c2ccnc(NC(=O)c3ccccc3)c2)s1,0,0,0,0,6,12,0,–,0,0
O=c1cc(N2CCOCC2)nc2n(Cc3cccc(Cl)c3)ccn12 [GSK2296823],0,16,0,51,0,0,6,0,11,5
CC(C)(C)OC(=O)NC1CCCN(c2cc(-c3ccc4c(N)n[nH]c4c3)nc(N)n2)C1 (stereo not drawn) [GSK2286096],0,15,0,0,19,53,0,0,0,0
Cc1ccc(O)cc1Nc1cc(C(F)(F)F)nc2ccc(-c3ccncc3)cc12 [GW630823],0,7,0,0,28,24,0,0,0,8
O=C(NCCCN1CCCC1=O)c1cnc(NCc2cc(Cl)ccc2Cl)nc1NC1CCNCC1,0,21,0,4,0,0,0,0,0,8
Clc1cc(Nc2ncnc3cc[nH]c23)ccc1OCc1ccccn1,0,0,0,19,35,9,0,12,8,8
Clc1ccc(-c2cc(-c3c[nH]nc3-c3ccccn3)ccn2)cc1 [GW681251],0,0,0,0,19,0,0,0,1,22
CCc1nc(-c2cccc(N(C)S(=O)(=O)c3ccccc3)c2)c(-c2ccnc(Nc3ccc(N4CCN(C(C)=O)CC4)nc3)n2)s1 [GSK1645895],19,19,0,0,41,0,0,99.4,0,0
Clc1cccc(-c2nc(Nc3ccncc3)c3ccccc3n2)c1 [GW873004],2,–,43,0,0,26,0,3,0,33
